PubChem BioAssay (NCI)
About 83,000 compounds went through this panel and 20% of them were active in at least one assay; those are over-represented in the sample as a whole.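 48-hour exposure, single concentration, 96-well plates; percent growth endpoint where 0 means no net growth. Active: below 10.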 The source made the active and inactive calls.

These compounds were tested on HCT-15 colon (assay: NCI-60 one-dose screen, 48 h (100 = growth as untreated, 0 = no growth, -100 = all killed)). Settings: 10 µM unless noted.
With C=C1c2c(C)nn(-c3ccc(N)cc3)c2N(C)C23CC1C1(C)c4c(C)nn(-c5ccc(N)cc5)c4N(C)C(C)(CC12)C3 (centres undefined) the growth was 38.5% (inactive).
In the case of C=CCOc1cccc(/C=C2\SC(=Nc3ccc(O)cc3)NC2=O)c1, the growth is reported as 10.1% (inactive).
In the case of COc1cc(C2CC(=O)Nc3n[nH]c(-c4ccccc4)c32)cc(OC)c1OC (centres undefined), the growth is reported as 68.4% (inactive).
For CN1CCN(C(=O)[C@@]2(C)CC[C@]3(C)CC[C@]4(C)C(=CC[C@@H]5[C@@]6(C)C/C(=C/c7ccncc7)C(=O)C(C)(C)[C@@H]6CC[C@]54C)[C@@H]3C2)CC1, the growth was 30.2% (inactive).
CCOc1cc(C2C(Cl)C(=O)N2n2cnnc2)ccc1O (centres undefined) was tested, and the growth was 103% (inactive).
For Nc1c(C(=O)Nc2ccccc2)sc2nc3c(cc12)CCCCCC3, the growth was 16.3% (inactive).
For Cn1c(NCCc2ccc(O)c(O)c2)nc2c1c(=O)n(Cc1ccc(Cl)cc1)c(=O)n2C, the growth was 40.7% (inactive).
For CCCCNCC(=O)Nc1ccc(C(=O)OCC)cc1, the growth was 91.5% (inactive).
With CCCCCCN(CCCCCC)CC(O)c1cccc2ccc(Cl)cc12 (centres undefined) the growth was 53.4% (inactive).
O=C(c1ccccc1)c1ccc(Cl)c([N+](=O)[O-])c1 was tested, and the growth was 90% (inactive).
For C[C@@H]1CC[C@@H]2[C@@H]1[C@H](OC(=O)/C=C/c1ccccc1)[C@]1(C3CCCCC3)C[C@@H](NC(=O)CO)[C@@]2(C)O1, the growth was 99% (inactive).
N[C@@H]1CCC[C@H]1NCCCCN1C(=O)c2cccc3cccc(c23)C1=O was tested, and the growth was 81.8% (inactive).
NC(N)=N/N=C(/c1ccccc1)c1ccc(N)cc1 was tested, and the growth was 106% (inactive).
With O=C1N/C(=N/O)S/C1=C/c1cn(-c2ccccc2)nc1-c1ccccc1 the growth was 86.5% (inactive).
For COC1=CC(c2ccc[nH]2)=N/C1=C\c1[nH]c(C)c(C(=O)OCCn2cc(CCC[C@@H]3Cc4cc(O)ccc4C4CC[C@]5(C)[C@@H](O)CC[C@H]5C43)nn2)c1C (some centres undefined), the growth was 25% (inactive).
With N#Cc1c(Oc2ccc([N+](=O)[O-])cc2)nc2sc3cc(Cl)ccc3n2c1=N the growth was 102% (inactive).
With COc1cc2c(=O)n(CCCn3ccnc3)c3c4cc5c(cc4ccc3c2cc1OC)OCO5 the growth was 10.1% (inactive).
For CN(C)S(=O)(=O)n1cnc([C@@H]2[C@@H]3C(=O)OC[C@@H]3C[C@]23N=CN(Cc2ccccc2)C3=O)c1, the growth was 98.4% (inactive).
In the case of CCCCS(=O)(=O)Oc1ccc(-c2nc(C)c(C(=O)OCC)s2)cc1C=O, the growth is reported as 50.6% (inactive).
COc1ccc(Oc2nc(Nc3ccc(N4CCCCC4)nc3)ncc2NC(=O)c2cc(OC)cc(OC)c2)cc1 was tested, and the growth was 17.8% (inactive).
In the case of COc1cc(/C=C/c2nc(Nc3ccc(S(=O)(=O)Nc4cc(C)on4)cc3)c3ccccc3n2)ccc1O, the growth is reported as 31.8% (inactive).
In the case of COc1ccc(OC)c(C(=O)Nc2cccc(-c3cc(=O)c4ccccc4o3)c2)c1, the growth is reported as 93.4% (inactive).
With CN1CCN(C2=C(Cl)C(=O)c3ccccc3C2=O)CC1 the growth was 33% (inactive).
In the case of CS(=O)(=O)c1ccc(-c2[nH]c3ccc(F)cc3c2/C=N/NC(N)=S)cc1, the growth is reported as 20.4% (inactive).
